± gives the standard deviation of the averaged measurements.
What was measured:
Details in all cases: concentration: 10 µM; 24 h
[1] = test system: HCC1569; test: cell number relative to DMSO (% of DMSO); higher = more cells (less growth inhibition / toxicity)
Method in brief: (§1)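 Cell number or H1.0 nuclear intensity appears as percent of the plate control, based on the median of replicates. Measurements came from HCC1569 and TDF cells exposed in triplicate to compounds at 10 µM for 24 h at 37 °C, then imaged in six fields per well at ×10. Positional effects were smoothed out of HCC1569 values.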

[2] = test system: TDF; test: as above
Method in brief: as §1

[3] = test system: TDF; test: H1.0 immunofluorescence intensity relative to DMSO (% of DMSO); higher = stronger H1.0 induction, active = 120 or more
Method in brief: as §1

[4] = test system: HCC1569; test: H1.0 immunofluorescence intensity relative to DMSO (% of DMSO); higher = stronger H1.0 induction, active = 140 or more
Method in brief: as §1
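For H1.0 immunofluorescence intensity relative to DMSO in this document: TDF is a line of transformed human dermal fibroblasts of mesenchymal origin.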
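For cell number relative to DMSO in this document: TDF denotes transformed human dermal fibroblasts of mesenchymal origin.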

Row | Compound | cell number [1] | cell number [2] | H1.0 immunofluorescence intensity [3] | H1.0 immunofluorescence intensity [4]
1 | O=C1Nc2ccc(Br)cc2C1=Cc1cc2c([nH]1)CCCC2 [VEGF Receptor 2 Kinase Inhibitor II] | 94 | 114 | 76.2 (inactive) | 190 (active)
2 | Nc1ccc(-c2cccc3c(=O)cc(N4CCOCC4)oc23)cc1 | 78.1 | 99.3 | 82.5 (inactive) | 156 (active)
3 | Fc1ccc(-c2nc3n(c2-c2ccncc2)CCS3)cc1 | 95.4 | 108 | 92.3 (inactive) | 107 (inactive)
4 | O=C(/C=C/c1cccnc1)NCCCCC1CCN(C(=O)c2ccccc2)CC1 | 106 | 107 | 98.9 (inactive) | 90.3 (inactive)
5 | CS(=O)(=O)O.NC(=NC(=O)c1nc(Cl)c(N)nc1N)Nc1ccccc1 [Phenamil methanesulfonate] | 103 | 116 | 88.9 (inactive) | 96.1 (inactive)
6 | CN(C)S(=O)(=O)c1ccc2c(c1)C(=Cc1cc3c([nH]1)CCCC3)C(=O)N2 | 72.9 | 48 | 97.5 (inactive) | 184 (active)
7 | C[n+]1cc2c3c(ccc2c2ccc4cc5c(cc4c21)OCO5)OCO3 [Sanguinarine] | 93.5 | 93.6 | 98.2 (inactive) | 114 (inactive)
8 | CC(C)CCN1c2nc(Nc3cc(F)c(O)c(F)c3)ncc2N(C)C(=O)C1C (stereo unspecified) | 65 | 29.6 | 131 (active) | 148 (active)
9 | CCCCCCCCCCCCCCCC(=O)OCC(O)C1OC(=O)C(O)=C1O (stereo unspecified) [Ascorbyl palmitate] | 98.6 | 105 | 96.1 (inactive) | 102 (inactive)
10 | CS(=O)c1ccc(-c2nc(-c3ccc(F)cc3)c(-c3ccncc3)[nH]2)cc1 (stereo unspecified) | 92.7 | 107 | 98 (inactive) | 104 (inactive)
11 | COc1ccc(-c2cc(=O)c3c(O)c(OC)c(OC)cc3o2)cc1O | 68.2 | 80.2 | 102 (inactive) | 139 (inactive)
12 | Nc1ccccc1NC(=O)CCCCCCC(=O)Nc1ccccc1 [N~1~-(2-aminophenyl)-N~8~-phenyloctanediamide] | 98.8 | 89.4 | 92.6 (inactive) | 145 (active)
13 | CNCCC(Oc1ccc(C(F)(F)F)cc1)c1ccccc1.Cl (stereo not drawn) [S-(+)-Fluoxetine hydrochloride] | 91.2 | 93.3 | 107 (inactive) | 111 (inactive)
14 | CCc1nc(-c2cccc(C)c2)c(-c2ccnc(NC(=O)c3ccccc3)c2)s1 | 88.3 | 84.4 | 87.8 (inactive) | 120 (inactive)
15 | CC(ONC(=O)c1cc(C(F)(F)F)cc(C(F)(F)F)c1)C(=O)Nc1ccc(Cl)cc1 (stereo unspecified) | 85.2 | 93.3 | 103 (inactive) | 144 (active)
16 | COC(=O)c1c(-c2cc(OC)c(OC)c(OC)c2)c2ccc(OCc3ccccn3)cc2c(=O)n1-c1ccc(N)cc1.O=S(=O)(O)O | 100 | 113 | 95.1 (inactive) | 102 (inactive)
17 | CCC=CCC=CCC=CCCCCCCCCCCCC(=O)O [Docosatrienoic acid] | 101 ± 2.4 | 97.7 ± 10 | 100 (inactive) | 102 (inactive)
18 | Nc1nccc2c1ncn2C1OC(CO)C(O)C1O (stereo unspecified) [3-deazaadenosine] | 97 | 88.2 | 93.7 (inactive) | 88.8 (inactive)
19 | Nc1ncnc2c1ncn2C1OC(CO)C(O)C1O (stereo unspecified) [Adenosine] | 107 | 109 | 92.7 (inactive) | 93.6 (inactive)
20 | CC(=O)Oc1ccccc1C(=O)O [Acetylsalicylic Acid] | 101 | 99 | 96.1 (inactive) | 102 (inactive)
21 | CC(=O)SC1CC2=CC(=O)CCC2(C)C2CCC3(C)C(CCC34CCC(=O)O4)C12 (stereo unspecified) [Spironolactone] | 99.1 ± 3.8 | 105 ± 7.3 | 92.2 (inactive) | 104 (inactive)
22 | Nc1[nH]nc2nc3ccccc3nc12 [Cdk1/5 Inhibitor] | 99.6 | 95.2 | 104 (inactive) | 113 (inactive)
23 | O=C(NCCCNc1nc(Nc2cccc(NC(=O)N3CCCC3)c2)ncc1I)c1cccs1 | 62 | 42.3 | 114 (inactive) | 134 (inactive)
24 | CC(N)C1CCC(C(=O)Nc2ccncc2)CC1.Cl.Cl (stereo unspecified) | 110 | 106 | 87.3 (inactive) | 90.1 (inactive)

Reference: the supplement of paper PMC7156485
